SKKanGAS inh: S. pyogenes SKKanGAS growth inhibitors in kanamycin, primary screen, streptokinase expression inhibitor project, SKKanGAS strain, BacTiter-Glo luminescence; 6 h; inhibition, % at 7.5 µM; 300,000 tested, 1.3% active; AID 1662, 2009;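 active means mean replicate score, as percent of positive control median, at least 50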;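 further: strain carries kanamycin resistance gene driven by streptokinase promoter and grows in 40 µg/ml kanamycin; loss of luminescence reflects streptokinase promoter inhibition or plain growth inhibition; 0% = median of DMSO wells and 100% = positive control at its reference dose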
TIM10 inh: growth inhibitors of isogenic TIM10 control yeast, primary screen, counter-screen for tim10-1 yeast inhibitor project, luminescence, uHTS; S. cerevisiae TIM10 strain growth, BacTiter-Glo luminescence, 24 h; inhibition, % at 10 µM; 330,000 tested, 1.4% active; AID 463195, 2010;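 active means inhibition of 40% or more at the single tested concentration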;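 further: wild-type TIM10 isogenic control strain grown at permissive 25 °C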
tim23-1 inh: growth inhibitors of tim23-1 mutant yeast, primary screen, luminescence, uHTS; S. cerevisiae tim23-1 growth, BacTiter-Glo luminescence, 24 h; inhibition, % at 20 µM; 330,000 tested, 1.3% active; AID 463212, 2010;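 active means growth inhibition of the mutant yeast at or above 50%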;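 further: temperature-sensitive mutant grown at 25 °C; plate controls were DMSO-treated mutant yeast for no effect and medium wells lacking yeast for full effect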
NALP3 yeast inh: NALP3 inflammasome inhibitors in reconstituted yeast, primary screen, luminescence, uHTS; Yeast reconstituted NLRP3/ASC/caspase-1, beta-gal luminescence, 24 h; 330,000 tested, 0.39% active; AID 2825, 2010; inhibition, % at 10 µM;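 active means inhibition of 50% or more; inactive means inhibition below 50%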;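 further: plate controls were induced DMSO wells for no effect and uninduced yeast grown without galactose for full effect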
tim10-1 inh: growth inhibitors of tim10-1 mutant yeast, primary screen, luminescence, uHTS. S. cerevisiae tim10-1 ts strain growth, BacTiter-Glo, 24 h. 330,000 tested, 2.2% active. inhibition, % at 20 µM;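 active means inhibition of at least 40%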;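 further: mutant grown at 25 °C; 0% = DMSO wells with yeast and 100% = wells holding no yeast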
tim23-1 conf: tim23-1 mutant yeast growth inhibitors, confirmation, luminescence, single concentration; inhibition, % at 20 µM; AID 463218, 2010; S. cerevisiae tim23-1 growth, BacTiter-Glo luminescence, 24 h; shares compounds with tim23-1 inh; 4,400 tested, 83% active;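 active means inhibition above about 39% in either of two replicate wells at 20 µM, limit read from the data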;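 further: temperature-sensitive tim23-1 mutant grown at 25 °C; 0% = DMSO wells with yeast and 100% = medium wells without yeast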
Numbers without * were called inactive. Rows were chosen to be rich in hits. Some 4.6% of all compounds tested hit in one or more screens of this group.

Screening Cn1c(=O)c2c(SCc3cccnc3)nc(CC(C)(C)C)nc2n(C)c1=O returned SKKanGAS inh -2.4, TIM10 inh -10.7, tim23-1 inh 47.8, NALP3 yeast inh 7.1 and tim10-1 inh 23.2.
For Cc1cc2c3c(c1)C(C)CC(C)(C)N3C(=O)C2=O (centres undefined) the results were SKKanGAS inh 15.7, TIM10 inh 22.4, tim23-1 inh 53.2*, NALP3 yeast inh 7.6, tim10-1 inh 33.3 and tim23-1 conf 54.9*.
`C/C(=N\NC(=S)NCc1ccccc1)c1ccco1` gave SKKanGAS inh 21.7, TIM10 inh 23.1, tim23-1 inh -17.5, NALP3 yeast inh -15.0 and tim10-1 inh 17.0.
C=CC[C@H](CC(=O)N(CCO)Cc1ccccc1)C(=O)N[C@H](C)COC(=O)[C@@H](CC=C)CC(=O)OC(C)(C)C was read as TIM10 inh 0.1, tim23-1 inh 14.0, NALP3 yeast inh 20.0 and tim10-1 inh 3.2.
O=C(N/N=C/c1cc(Br)cc(Br)c1O)c1cccc(N2CCCC2=O)c1 was read as SKKanGAS inh 87.7*, TIM10 inh -5.4, tim23-1 inh 50.8*, NALP3 yeast inh 42.4, tim10-1 inh -7.1 and tim23-1 conf 55.7*.
NC(=S)NNc1cccc(Cl)c1 was read as SKKanGAS inh 10.2, TIM10 inh 13.4, tim23-1 inh 60.2*, NALP3 yeast inh 20.2, tim10-1 inh 20.7 and tim23-1 conf 60.7*.
Screening O=C(NC(=S)Nc1cccc(Cl)c1N1CCCCC1)c1ccco1 returned SKKanGAS inh 36.3, TIM10 inh 34.2, tim23-1 inh 50.8*, NALP3 yeast inh -1.9, tim10-1 inh 38.1 and tim23-1 conf 28.6.
`O=C(NNC(=O)c1ccccc1F)c1cccc(-n2cccc2)c1` gave SKKanGAS inh 2.2, TIM10 inh -6.2, tim23-1 inh 6.5, NALP3 yeast inh 17.1 and tim10-1 inh -12.9.
`Cc1cccn2c(=O)c3cc(C(=O)NC4CCCC4)c(=N)n(CC4CCCO4)c3nc12` (centres undefined) gave SKKanGAS inh 1.1, TIM10 inh 5.3, tim23-1 inh 3.2, NALP3 yeast inh -0.2 and tim10-1 inh -3.7.
`CC(C)c1ccc2nc(NC(=O)C3CC3)sc2c1` gave SKKanGAS inh 0.3, TIM10 inh 36.7, tim23-1 inh 51.2*, NALP3 yeast inh -21.3, tim10-1 inh 26.4 and tim23-1 conf 52.4*.
Screening Cc1ccc(/C=C(\NC(=O)c2ccc(C)cc2)c2nc(=S)[nH][nH]2)cc1 returned SKKanGAS inh -3.1, TIM10 inh 28.1, tim23-1 inh 53.3*, NALP3 yeast inh 5.4, tim10-1 inh 20.8 and tim23-1 conf 35.5.
For Nc1nc(-c2cc(Cl)cc(Cl)c2OC(F)F)cs1 the results were SKKanGAS inh -12.1, TIM10 inh 26.0, tim23-1 inh 61.1*, NALP3 yeast inh 20.0, tim10-1 inh 13.8 and tim23-1 conf 52.5*.
For O=C(c1ccc2ccccc2n1)N1CCN(S(=O)(=O)c2ccc(Cl)cc2)CC1 the results were TIM10 inh 21.8, tim23-1 inh 50.4*, NALP3 yeast inh 14.8, tim10-1 inh 26.9 and tim23-1 conf 36.0.
Screening CN(C(=O)CSc1nnc(-c2ccc(Cl)cc2)n1CC1CCCO1)C1CCS(=O)(=O)C1 (centres undefined) returned SKKanGAS inh -3.9, TIM10 inh 11.9, tim23-1 inh -1.3, NALP3 yeast inh -14.3 and tim10-1 inh 4.0.
CCOC(=O)c1c(NS(C)(=O)=O)sc2c1CCC(C)C2 (centres undefined) was read as SKKanGAS inh 4.9, TIM10 inh 3.4, tim23-1 inh 56.6*, NALP3 yeast inh -4.4, tim10-1 inh 39.2 and tim23-1 conf 40.1*.
`Clc1ccc(-c2cn3cccnc3n2)cc1Cl` gave SKKanGAS inh 2.1, TIM10 inh 22.4, tim23-1 inh 53.6*, NALP3 yeast inh -6.2, tim10-1 inh 18.7 and tim23-1 conf 32.9.
`CCCN1C(=O)SC(CC(=O)Nc2ccc(C)cc2)C1=O` (centres undefined) gave SKKanGAS inh 1.2, TIM10 inh -1.0, tim23-1 inh 9.5, NALP3 yeast inh 35.3 and tim10-1 inh 11.5.
For O=C(/C=C/c1ccc(F)cc1)N1CCN(c2ncccn2)CC1 the results were SKKanGAS inh 0.6, TIM10 inh -18.8, tim23-1 inh -0.9, NALP3 yeast inh -22.3 and tim10-1 inh -12.5.
`O=C(NC1CCCCCC1)C1c2ccccc2C(=O)N1Cc1cccnc1` (centres undefined) gave SKKanGAS inh -7.4, TIM10 inh -2.0, tim23-1 inh -2.2, NALP3 yeast inh 1.7 and tim10-1 inh 13.3.
COC(=O)C1=CN(Cc2ccc(OC)cc2)C=C(C(=O)OC)C1c1cc(OC)c(OC)c(OC)c1 was read as SKKanGAS inh -2.1, TIM10 inh 17.4, tim23-1 inh 28.1, NALP3 yeast inh 18.7 and tim10-1 inh 22.0.
Screening O=C(N/N=C/c1ccccc1)c1ccc(NC(=O)c2ccc(F)cc2)cc1 returned SKKanGAS inh -2.4, TIM10 inh -5.8, tim23-1 inh -12.3, NALP3 yeast inh 17.2 and tim10-1 inh -3.6.
O=C(Oc1ccc(Cl)c2cccnc12)c1ccco1 was read as SKKanGAS inh 86.6*, TIM10 inh 22.6, tim23-1 inh 51.8*, NALP3 yeast inh 17.9, tim10-1 inh 26.6 and tim23-1 conf 45.7*.
For CCCCc1ccc(S(=O)(=O)NCCCN2CCCC2=O)cc1 the results were SKKanGAS inh -10.9, TIM10 inh -6.0, tim23-1 inh 8.5, NALP3 yeast inh -0.3 and tim10-1 inh -0.1.
For Cc1ccc2nc(-c3ccncc3)c(NC3CCCC3)n2c1 the results were SKKanGAS inh -13.9, TIM10 inh -1.9, tim23-1 inh 24.6, NALP3 yeast inh 7.2 and tim10-1 inh 7.7.
Screening O=C(c1ccco1)N1CCN(c2c([N+](=O)[O-])nn(-c3ccc(Cl)cc3)[n+]2[O-])CC1 returned SKKanGAS inh -0.9, TIM10 inh 10.6, tim23-1 inh 29.3, NALP3 yeast inh 3.3 and tim10-1 inh 17.4.
Screening CC1=CC(=NOC(=O)/C=C/c2ccccc2)C=C(C)C1=O returned SKKanGAS inh 8.3, TIM10 inh 29.2, tim23-1 inh 70.2*, NALP3 yeast inh -10.0, tim10-1 inh 37.3 and tim23-1 conf 52.6*.
`Cc1ccc(NC(=O)c2cccc(NC3=NC4CS(=O)(=O)CC4S3)c2)cc1` (centres undefined) gave SKKanGAS inh -1.9, TIM10 inh 4.7, tim23-1 inh 10.5, NALP3 yeast inh -0.8 and tim10-1 inh 8.0.
For CCOC(=O)C1CCN(C(=O)Cc2c(C(=O)O)n(C)c3ccccc23)CC1 the results were SKKanGAS inh -1.0, TIM10 inh -2.9, tim23-1 inh 77.2*, NALP3 yeast inh -8.7, tim10-1 inh 12.4 and tim23-1 conf 1.4.
For O=C(NC(=S)Nc1ccccc1N1CCOCC1)c1ccco1 the results were SKKanGAS inh -18.2, TIM10 inh 33.3, tim23-1 inh 54.7*, NALP3 yeast inh -33.5, tim10-1 inh 38.6 and tim23-1 conf 37.8.

Screening results as filed in PubChem BioAssay.
